# Reference: PubChem BioAssay (EPA / NIEHS)
# The source made the active and inactive calls. How the source made its calls: active means hit-call score of the fitted dose curve at least 0.9, where 1 is the maximum; inactive means score below 0.9.
# Test: ATG_TA_CIS: Attagene CIS-FACTORIAL HepG2 Assay for human TA Basal Promoter (AID 2282964)
# Conditions: HepG2 Attagene CIS-factorial TA basal promoter reporter; actives raise or lower the signal
# Procedure: ATG_CIS is a cell-based, multiplexed-readout assay that uses HepG2, a human liver cell line, with measurements taken at 24 hours after chemical dosing in a 24-well plate.ATG_TA_CIS is one of 52 assay component(s) measured or calculated from the ATG_CIS assay. It is designed to make measurements of mRNA induction, a form of inducible reporter, as detected with fluorescence intensity signals by Reverse transcription polymerase chain reaction (RT-PCR) and Capillary electrophoresis technology.Data from the assay component ATG_TA_CIS was analyzed into 1 assay endpoint. This assay endpoint, ATG_TA_CIS, was analyzed with bidirectional fitting relative to DMSO as the negative control and baseline of activity. Using a type of inducible reporter, measures of mRNA for gain or loss-of-signal activity can be used to understand the background control at the transcription factor-level as they relate to the gene . Furthermore, this assay endpoint can be referred to as a secondary readout, because this assay has produced multiple assay endpoints where this one serves a background control function. To generalize the intended target to other relatable targets, this assay endpoint is annotated to the background measurement intended target family, where the subfamily is internal marker.
# Human liver HepG2 cells are transiently transfected with multiple reporter transcription units (MRTUs) in 6-well plates using FuGene 6 reagent (Roche; 3 ml FuGene/1 mg DNA). The MRTU constructs are regulated by a cis-regulating element (promoter). […] A major difference between the CIS and TRANS system is that in CIS activities of endogenous TFs are measured, whereas the TRANS assay evaluates changes in activities of exogenous, chimeric NR-Gal4 proteins. […] At the end of 24 hour incubation, total RNA was isolated using TriZol reagent (Invitrogen). The isolated RNA is then reverse-transcribed using oligo(dT) primer and Mo-MLV reverse transcriptase (Invitrogen) with DNAse I (Ambion) treatment for 30 min. The one-tenth of the produced cDNA was amplified by PCR using Taq DNA polymerase (Invitrogen) and two reporter sequence-specific primers. The PCR products were fluorescently labeled by primer extension with 6-arboxyfluorescein (6-FAM) 5'-labeled reporter sequence-specific primer (2 min at 95 C, 20 s at 68 C and 10 min at 72 C) and these products were digested with 5U of HpaI (New England Biolabs) for 2h at 37 C. The fragments were purified using Qiaquick PCR columns (Qiagen), analyzed on an ABI 3130xL genetic analyzer (Applied Biosystems) with peak positions identified by using a set of X-rhodamine (ROX)-labeled MapMarker1000 molecular weight standards (BioVentures). The raw capillary electrophoresis data was processed using Attagraph software (Attagene).
SMILES,outcome,AC50
C/C=C(\C)C(=O)OCC/C=C\CC,inactive,
CCCCCCCC#N,inactive,
C=CCOCC(CC)(CO)COCC=C,inactive,
Cc1ccccc1S(N)(=O)=O,inactive,
Cc1cc(C)c(S(=O)(=O)O)cc1N=Nc1cc(S(=O)(=O)O)c2ccccc2c1O,inactive,
CC/C=C\CC1=C(C)CCC1=O,inactive,
CC1(C)S[C@@H]2[C@H](NC(=O)[C@H](N)c3ccccc3)C(=O)N2[C@H]1C(=O)O,inactive,
CC(O)(P(=O)(O)O)P(=O)(O)O,inactive,
CCCCCCOC(=O)CCCCCCCC(=O)OCCCCCC,inactive,
O=[N+]([O-])c1ccccc1C(F)(F)F,inactive,
CC1=C(CC(=O)O)c2cc(F)ccc2/C1=C\c1ccc(S(C)=O)cc1 (stereo not given),inactive,
O=C(Oc1ccccc1)c1ccccc1,inactive,
CCCCCCCCCCC1CO1 (stereo not given),,153 µM (active)
CCCCOC(=O)COc1ccc(Cl)cc1Cl,inactive,
NC(=O)c1ccc([N+](=O)[O-])cc1Cl,inactive,
CC/C=C\CC/C=C/C(OCC)OCC,inactive,
CCCCC(CC)COC(=O)CS (stereo not given),inactive,
CCOC(=O)CC(=O)OCC,inactive,
C=C(C)C(=O)OCC1CCCO1 (stereo not given),inactive,
O=C(CC(C(=O)OC1CCCCC1)S(=O)(=O)O)OC1CCCCC1 (stereo not given),inactive,

SMILES,outcome,AC50
COC(OC)C(C)c1ccccc1 (stereo not given),inactive,
O=C(O)/C=C/C(=O)O,inactive,
CN(C)c1ccc(C(c2ccccc2)c2ccc(N(C)C)cc2)cc1,inactive,
CCCN[C@H]1CCc2nc(N)sc2C1,inactive,
C=CCOC(=O)C(=C)C,inactive,
O=C(O)c1ccccc1C(=O)O,inactive,
CCc1cc(C(N)=S)ccn1,inactive,
CC(C)(Oc1ccc(Cl)cc1)C(=O)O,inactive,
Cc1ccccc1S(=O)(=O)O,inactive,
c1cc(N(CC2CO2)CC2CO2)ccc1Cc1ccc(N(CC2CO2)CC2CO2)cc1 (stereo not given),,26.1 µM (active)
O=C(c1ccccc1)c1ccccc1O,inactive,
COCCCN,inactive,
CC(=O)CCc1ccccc1,inactive,
CN(C)CCC(c1ccc(Cl)cc1)c1ccccn1 (stereo not given),inactive,
CCC(C)NC(N)=O (stereo not given),inactive,
CC(C)CC(=O)CC(C)C,inactive,
CN1CCCC1,inactive,
CN(C)N=Nc1ccccc1,inactive,
CN(C)Cc1cc(C(C)(C)C)c(O)c(C(C)(C)C)c1,inactive,
c1ccc(CNc2ncnc3nc[nH]c23)cc1,inactive,
